Screens from PubChem BioAssay.
GPT2 inh: blocks human glutamate pyruvate transaminase 2; Q8TD30; Recombinant GPT2, coupled pyruvate oxidase/HRP Amplex Red fluorescence; Potency, µM (series often up to 57.7 µM), most hits filed as inhibitors; actives 0.25% (n = 100,000); further: nearly all actives have a fitted effect of over 60% in size
Target sequence (Q8TD30 whole entry, looked up): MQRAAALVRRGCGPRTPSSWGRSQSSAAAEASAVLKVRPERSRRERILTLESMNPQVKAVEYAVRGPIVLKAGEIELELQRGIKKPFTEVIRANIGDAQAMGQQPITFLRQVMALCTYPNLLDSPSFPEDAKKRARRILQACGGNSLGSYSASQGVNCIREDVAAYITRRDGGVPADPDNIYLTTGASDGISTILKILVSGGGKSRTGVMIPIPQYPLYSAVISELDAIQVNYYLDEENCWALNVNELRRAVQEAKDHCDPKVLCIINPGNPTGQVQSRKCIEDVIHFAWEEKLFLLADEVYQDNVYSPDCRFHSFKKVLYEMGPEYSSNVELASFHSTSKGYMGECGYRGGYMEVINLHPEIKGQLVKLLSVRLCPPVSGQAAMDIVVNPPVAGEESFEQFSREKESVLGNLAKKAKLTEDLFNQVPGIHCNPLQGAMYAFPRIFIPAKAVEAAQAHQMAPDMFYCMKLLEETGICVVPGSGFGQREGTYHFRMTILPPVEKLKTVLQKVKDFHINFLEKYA
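Inhibition is scored from Amplex Red fluorescence generated when pyruvate oxidase and HRP act on pyruvate released by GPT2. Reactions contain 10ng/uL enzyme, 250uM a-KG and 2mM L-alanine and run 30 min at room temperature.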
Luciferase inh: inhibitors of firefly (Photinus pyralis) luciferase; P08659; purified P. pyralis luciferase, luminescence, biochemical; Potency, µM (top dose mostly 115 µM), usual class: inhibitors; actives 2.5% (n = 76,000); AID 1347043; further: nearly all actives have a fitted effect of over 65% in size
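Luminescence read by CCD imager after adding enzyme (10nM final) to wells holding compound, titrated in qHTS. Substrates 10uM each D-luciferin and ATP; buffer 50mM Tris acetate pH 7.5, 10mM Mg acetate, Tween-20, BSA.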
NPR1 antag: human Npr1 receptor antagonism. P16066. HEK293 hNpr1 GloSensor cGMP, ANP-stimulated luminescence. AID 1347048. Potency, µM (doses to about 46.3 µM), hits mostly inhibitors. actives 1.6% (n = 76,000); calls by dose curve; further: nearly all actives have a fitted effect of over 60% in size
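Compound pre-incubated 30 min at room temperature on GloSensor-loaded HEK293 cells stably carrying hNpr1 and the pGS-40F cGMP biosensor. Stimulation uses hNppA at 0.1 nM final; luminescence is taken at baseline and 20 min post-agonist.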
NIH3T3 tox: cytotoxic compounds in NIH 3T3 cells. NIH 3T3 viability, CellTiter-Glo ATP luminescence, 48-72 h. actives 4.3% (n = 94,000). Potency, µM (series often up to 96.7 µM), most hits filed as inhibitors; further: nearly all actives have a fitted effect of over 55% in size
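Cytotoxicity is measured as loss of cellular ATP: NIH 3T3 cells (400/well) are exposed to compound for 48 or 72 hr at 37 °C, then CellTiter-Glo luminescence is imaged after 10 min at room temperature.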
HEK cytotox: HEK 293 cell cytotoxicity. HEK 293 viability, ATP luminescence (CellTiter-Glo), 48-72 h. AID 1345083. Potency, µM (highest dose often 115 µM), hits mostly inhibitors. actives 6.6% (n = 94,000); further: nearly all actives have a fitted effect of over 60% in size
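Cytotoxicity was scored by loss of ATP-coupled luminescence (CellTiter-Glo) in HEK 293 cells. Compound treatment ran 48 or 72 hr at 37 degree Celsius, 5% CO2, 95% humidity.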
Npr1 antag conf: hNpr1 antagonism, confirmation assay | AID 1347044 | HEK293 hNpr1 cGMP GloSensor luminescence, ANP-stimulated | Potency, µM (highest dose often 57.6 µM), actives largely listed as inhibitors | shares compounds with NPR1 antag | actives 76% (n = 1,400); calls by dose curve; further: nearly all actives have a fitted effect of over 70% in size
Npr2 selectivity: hNpr2 antagonism, selectivity versus Npr1. HEK293 hNpr2 GloSensor cGMP luminescence, CNP-stimulated. Potency, µM (highest dose often 57.6 µM), usual class: inhibitors. shares compounds with NPR1 antag. actives 67% (n = 1,400). AID 1347046; calls by dose curve; further: nearly all actives have a fitted effect of over 70% in size
FLuc counter: counter-screen for Npr1 antagonists: firefly luciferase inhibitors; shares compounds with NPR1 antag; purified FLuc enzyme, luminescence, Km substrate; Potency, µM (series often up to 57.6 µM), hits mostly inhibitors; actives 0.7% (n = 1,400); AID 1347047
GloSensor cGMP: reduces cGMP signal in GloSensor control cells; shares compounds with NPR1 antag; HEK293 GloSensor cGMP, SNP-stimulated, luminescence; Potency, µM (highest dose often 57.6 µM), hits mostly inhibitors; actives 69% (n = 1,400); AID 1347051; calls by dose curve; further: nearly all actives have a fitted effect of over 70% in size
Large screens that a line does not name were inactive (follow-up assays come after a bar, where shown). Most compounds without a hit are left out; they make up all but 10% or so of the library. Unless noted, the call rests on the fitted dose curve; in most records, active means well fitted curve in the direction sought with a large enough effect; inconclusive means small, poorly fitted or top-dose-only effect, or another doubt; inactive means no such curve, though single readings can be large; an effect the other way counts as inactive or inconclusive.

CC(=O)N1CCCC(C(=O)N2CCC(N3CCOC3=O)CC2)C1 (centres undefined)	none (no result: Luciferase inh, NPR1 antag)
Cc1ccc(C2(C(=O)NC(C)c3cnc(-c4ccncc4)nc3C)CC2)cc1 (centres undefined)	NPR1 antag inconclusive, NIH3T3 tox inconclusive, HEK cytotox inconclusive | Npr1 antag conf inconclusive | Npr2 selectivity inconclusive | FLuc counter inactive | GloSensor cGMP inactive
COc1ccc(NC(=O)C2CCCN(c3cnn(Cc4ccccc4)c(=O)c3)C2)cc1OC (centres undefined)	NIH3T3 tox inconclusive
COc1cccc(C(=O)N2CCCN(c3cc(-c4ccc(C)c(C)c4)[nH]n3)CC2)c1OC	NPR1 antag 10µM, NIH3T3 tox inconclusive, HEK cytotox 40µM | Npr1 antag conf 24µM | Npr2 selectivity 22µM | FLuc counter inactive | GloSensor cGMP 24µM
COc1cc(OC)cc(C(=O)N2CCCN(c3cc(-c4ccc(C)c(C)c4)[nH]n3)CC2)c1	GPT2 inh inconclusive, NIH3T3 tox inconclusive, HEK cytotox inconclusive
CCC(C)CNCC(=O)N1CCc2sccc2C1COc1cccc(C)c1 (centres undefined)	none (no result: Luciferase inh, NPR1 antag, NIH3T3 tox, HEK cytotox)
Cc1ccc2nc3n(c2c1)[C@@H](CNCc1ccc2c(c1)OCO2)COC3	NPR1 antag 25µM, NIH3T3 tox inconclusive, HEK cytotox inconclusive | Npr1 antag conf 35µM | Npr2 selectivity 35µM | FLuc counter inactive | GloSensor cGMP 31µM
O=C(Nc1cccc2ccccc12)O[C@@H]1CO[C@H]2[C@@H]1OC[C@@H]2NC(=O)c1cccs1	GPT2 inh inconclusive, NPR1 antag 22µM, HEK cytotox inconclusive | Npr1 antag conf 35µM | Npr2 selectivity inconclusive | FLuc counter inactive | GloSensor cGMP 31µM
CCCC(=O)N1Cc2ccccc2CC2(CCCN2Cc2cccnc2)C1 (centres undefined)	HEK cytotox inconclusive (no result: Luciferase inh, NPR1 antag)
C[S+](=O)([O-])N1CCN(Cc2ccccc2-c2cccnc2)CC1	HEK cytotox inconclusive (no result: Luciferase inh, NPR1 antag)
O=C(O)c1ccc(CN2CCOC[C@H]2c2ncc(-c3ccc(Cl)s3)[nH]2)cc1	none
COc1cccc(S(=O)(=O)N2CCC3(CC2)CC(N(C)Cc2ccccc2)CCO3)c1 (centres undefined)	NPR1 antag inconclusive, NIH3T3 tox inconclusive, HEK cytotox inconclusive | Npr1 antag conf inconclusive | Npr2 selectivity inconclusive | FLuc counter inactive | GloSensor cGMP inconclusive
Cc1noc(-c2cn(C3CCN(C(=O)c4ccc(F)cc4Cl)C3)nn2)n1 (centres undefined)	none
O=C(O)COc1ccc(-c2nccc3c2C(=O)N(Cc2c[nH]c4ccccc24)CC(COc2ccccc2)O3)cc1 (centres undefined)	Luciferase inh inconclusive, NIH3T3 tox inconclusive
CC1(COc2cccnc2)COc2ccc(C(=O)N3CCN(c4ccccn4)CC3)cc2N1 (centres undefined)	NPR1 antag 6.3µM, NIH3T3 tox inconclusive, HEK cytotox inconclusive | Npr1 antag conf 6.9µM | Npr2 selectivity 7.7µM | FLuc counter inactive | GloSensor cGMP 5.4µM
O=C(NCCOc1ccccc1)c1cnc2n1CCN(Cc1ccccc1O)CC2	HEK cytotox inconclusive
O=[S+]([O-])(Nc1ccccc1)c1ccc2c(c1)OCCN(Cc1ccncc1)C2	NPR1 antag inconclusive, NIH3T3 tox inconclusive, HEK cytotox inconclusive | Npr1 antag conf 39.6µM | Npr2 selectivity 35.3µM | FLuc counter inactive | GloSensor cGMP 31.4µM
O=C(NCc1ccc2c(c1)OCO2)c1nc(-c2cccc(C(F)(F)F)c2)c2ccccn12	NPR1 antag inconclusive, HEK cytotox inconclusive | Npr1 antag conf inactive | Npr2 selectivity inactive | FLuc counter inactive | GloSensor cGMP inactive
COc1ccc(-c2nccn3cc(C(=O)NCc4ccc(OC)c(OC)c4)nc23)cc1	NPR1 antag 13µM, HEK cytotox inconclusive | Npr1 antag conf 19µM | Npr2 selectivity 15µM | FLuc counter inactive | GloSensor cGMP inactive
CCOc1ccccc1NC(=O)N1CCCC(Cn2c(C3CC3)nc3cccnc32)C1 (centres undefined)	NIH3T3 tox inconclusive
O=C(COc1ccccc1)N1CCN(C(=O)c2nnn3c2COC(c2ccc(Cl)cc2)C3)CC1 (centres undefined)	NPR1 antag 11µM, NIH3T3 tox inconclusive, HEK cytotox 25µM | Npr1 antag conf 22µM | Npr2 selectivity 22µM | FLuc counter inactive | GloSensor cGMP 19µM
CC(C)Cc1ccc(S(=O)(=O)N(C)CC2CCOCC2)cc1	NPR1 antag 10µM, HEK cytotox inconclusive | Npr1 antag conf 15.3µM | Npr2 selectivity 13.7µM | FLuc counter inactive | GloSensor cGMP 10.9µM
Clc1ccc(C2CN(c3cc(C4CC4)ncn3)CCO2)cc1 (centres undefined)	NPR1 antag 11µM, NIH3T3 tox inconclusive, HEK cytotox 25µM | Npr1 antag conf 19µM | Npr2 selectivity 22µM | FLuc counter inactive | GloSensor cGMP 17µM
COc1ccc(OCC2(C)COc3ccc(C(=O)Nc4ccc(OC)nc4)cc3N2)cc1 (centres undefined)	NPR1 antag 35µM, NIH3T3 tox inconclusive, HEK cytotox 56µM | Npr1 antag conf 35µM | Npr2 selectivity 40µM | FLuc counter inactive | GloSensor cGMP 35µM
CS(=O)(=O)N1CC(C(=O)NCCc2ccncc2)C2(CCOCC2)C1 (centres undefined)	none
O=C1COc2ccc(-c3ccc(Cl)cc3)nc2CN1Cc1ccccc1	NPR1 antag inconclusive, NIH3T3 tox inconclusive, HEK cytotox 63µM | Npr1 antag conf 31µM | Npr2 selectivity 22µM | FLuc counter inactive | GloSensor cGMP inconclusive
Fc1ccc(-c2cnc3n2C[C@H](CNCc2ccccc2Cl)OC3)cc1	NPR1 antag 25µM, NIH3T3 tox inconclusive, HEK cytotox 79µM | Npr1 antag conf 40µM | Npr2 selectivity 40µM | FLuc counter inactive | GloSensor cGMP 40µM
COc1cccc(-c2cccc(CN3CCCC3C(=O)NC(C)C)c2)c1 (centres undefined)	NIH3T3 tox inconclusive, HEK cytotox inconclusive (no result: Luciferase inh, NPR1 antag)
O=C(O)COc1ccc(-c2nccc3c2C(=O)N(Cc2cccc(C(F)(F)F)c2)CC(CNC(=O)C2CCOCC2)O3)cc1 (centres undefined)	NPR1 antag inconclusive, NIH3T3 tox inconclusive, HEK cytotox inconclusive | Npr1 antag conf 8.6µM | Npr2 selectivity inconclusive | FLuc counter inactive | GloSensor cGMP 5.4µM
COc1ccc(CNC(=O)N2CCC3(CC2)CC(N2CCOCC2)CCO3)cc1 (centres undefined)	none
COc1ccc(C)cc1NC(=O)c1ccc2c(c1)C(O)CCCCCN2C (centres undefined)	NIH3T3 tox inconclusive, HEK cytotox inconclusive
